Measured values: PubChem BioAssay (Tox21)
Results filed as inconclusive are left out. A call without a number means that no potency is given here. Activity calls are given as the source filed them. Calls follow the shape of the dose curve; as a rule, active = well fitted cell-killing curve with a large enough effect in the repeat runs; inconclusive = weak or mixed curves, or effect the other way; inactive = no such curve, though single readings can be large or run the other way.

assay: qHTS assay to identify small molecule agonists of the RXR signaling pathway - cell viability counter screen (AID 1159529); conditions: RXR-alpha-bla HEK293T viability, CellTiter-Glo, 16 h; series mostly up to 76.8 µM; also: nearly all actives have a fitted effect of over 50% in size
Text: National Center for Advancing Translational Sciences [NCATS]
NIH Chemical Genomics Center [NCGC]
U.S. Environmental Protection Agency [EPA]
National Institutes of Environmental Health Sciences [NIEHS]
National Toxicology Program [NTP]
U.S. Food and Drug Administration [FDA]
The Retinoid X receptor (RXR), a nuclear hormone receptor expressed in liver, spleen, placenta, epidermis, central nervous system. These receptors are able to form homo and heterodimers with other nuclear receptors and due to this heterodimerizing ability, RXR functions as master regulators producing diverse physiological effects. Three subtypes of RXR exist; alpha, beta and gamma. Retinoid X receptor alpha (RXR-alpha) has potential roles in metabolic signaling pathways, skin alopecia, dermal cysts, cardiac development, insulin sensitization etc. Therefore screening environmental chemicals on RXR-alpha signaling can be used for the studies focused on such therapeutic applications. For quantification of RXR-alpha ligands signaling, GeneBLAzer RXR alpha-UAS-bla HEK 293T (Life Technologies, Carlsbad, CA) cells containing a beta-lactamase reporter-gene under control of Retinoid X receptor-alpha response element were used to screen Tox21 10K library. The cytotoxicity of the Tox21 compound library against the RXR-alpha HEK 293T cell line was tested in parallel by measuring cell viability using CellTiter-Glo assay (Promega Corporation, Madison, WI) in the same wells.
Tox21 Assay Protocol Summary:
RXR-alpha HEK 293T cells were dispensed at 2,000 cells/6 uL of assay medium containing 2% charcoal-stripped FBS using a Multidrop Combi (ThermoFisher Scientific, Waltham, MA) dispenser. The assay was performed in black wall/clear-bottom 1536-well plates (Greiner Bio-One North America Inc. Monroe, NC). Tetraoctyl ammonium bromide was used as a positive control in the cytotoxicity screen. After the assay plates were incubated at 37 C and 5% CO2 for 5 hr, 23 nL of compounds dissolved in DMSO, positive control or DMSO only were transferred to the assay plate by a Pintool station (Kalypsys, San Diego, CA). The assay plates were incubated at 37 C and 5% CO2 for 16 hr. One uL of LiveBLAzer B/G FRET substrate (Life Technologies) was added using a Flying Reagent Dispenser (FRD) (Aurora Discovery, San Diego, CA) and the plates were incubated at room temperature for 2 hr. Fluorescence intensity (405 nm excitation, 460/530 nm emission) was measured using an Envision plate reader (PerkinElmer, Shelton, CT). For cytotoxicity, 4 uL/well of CellTiter-Glo reagent was added into the assay plates using an FRD. After 30 min incubation at room temperature, the luminescence intensity was measured using a ViewLux plate reader (PerkinElmer).

SMILES	Potency	activity change, negative = cytotoxicity
Cc1ccc(-c2nc3ccc(C)cn3c2CC(=O)N(C)C)cc1	inactive	
N#CN=C1SCCN1Cc1ccc(Cl)nc1	inactive	
C[C@H](N)C(=O)c1ccccc1	inactive	
Cc1ccc2c(c1)C1CN(C)CCC1N2 (stereo not given)		-17.4% [at 15.8 µM] (inactive)
[P]#[In]	inactive	
CC1=C2[C@H]3OC(=O)[C@@H](C)[C@@H]3CC[C@@]2(C)C=CC1=O	inactive	
CS(=O)(=O)Cl	inactive	
NNCc1ccccc1	inactive	
CCCOC(=O)c1cncn1C(C)c1ccccc1 (stereo not given)	inactive	
S=C=S	inactive	
[O-][Br+2]([O-])O	inactive	
CCN(CCO)CCn1c(Cc2ccccc2)nc2c1c(=O)n(C)c(=O)n2C	inactive	
O=C(Cl)OCc1ccccc1	inactive	
C=CC=O	inactive	
CN=CNc1ccc(C)cc1C	inactive	
CCN(CC)C1CCCCC1	inactive	
O=C(Cl)/C=C/C(=O)Cl	inactive	
CC(C)c1ccc(O)cc1	inactive	
O=C(O)CBr	inactive	
CC(=O)OCC1=C(C(=O)O)N2C(=O)[C@@H](N)[C@H]2SC1		-9.25% [at 15.8 µM] (inactive)

SMILES	Potency	activity change, negative = cytotoxicity
CC[C@@H](CO)NC(=O)[C@@H]1C=C2c3cccc4[nH]cc(c34)C[C@H]2N(C)C1	inactive	
CCN[C@@H](C)Cc1ccccc1	inactive	
COc1ccc(CN2CCNCC2)c(OC)c1OC	inactive	
CCC(C)(C#N)N=NC(C)(C#N)CC (stereo not given)	inactive	
O=C(CCl)NCO	inactive	
C[C@H]1CCCC(=O)CCC/C=C/c2cc(O)cc(O)c2C(=O)O1	inactive	
C=C1C[C@@H]2[C@H](CC[C@]3(C)C(=O)CC[C@@H]23)[C@@]2(C)C=CC(=O)C=C12	inactive	
CNC(=O)O/N=C(/CSC)C(C)(C)C	inactive	
CN(CCO)CCO	inactive	
BrCC1CO1 (stereo not given)	inactive	
CCCOC(=O)Cc1ccc(OCC(=O)N(CC)CC)c(OC)c1	inactive	
CC(C)(C)C(=O)Cl	inactive	
COc1ccc(C=O)cc1O	inactive	
O=c1[nH]c2ccccc2o1	inactive	
COC(=O)c1ccc(CBr)cc1	inactive	
C(COCC1CO1)OCC1CO1 (stereo not given)	inactive	
BrCCc1ccccc1	inactive	
Cc1ccc(Cl)c(O)c1	inactive	
COC(=O)[C@@H](N)CCCN/C(N)=N/[N+](=O)[O-]	inactive	
CCC(C)C(C)(COC(N)=O)COC(N)=O (stereo not given)	inactive	
